Reference: PubChem BioAssay (NCATS)
Values joined by “and” are separate entries in the source; they are usually repeats but may differ in a detail not shown here. Identical values can stand only once. Records with an inconclusive call do not appear. A call without a number means that no potency is given here. Active and inactive are the calls of the source. Calls come from the whole dose curve; as a rule, active = well fitted curve in the direction sought with a large enough effect; inconclusive = small, poorly fitted or top-dose-only effect, or another doubt; inactive = no such curve, though single readings can be large; an effect the other way counts as inactive or inconclusive.

Tested on: not listed separately
Experiment: Inducers of the Endoplasmic Reticulum Stress Response (ERSR) in human glioma: Validation (AID 504836)
Settings: human glioma cells, ER stress response reporter; series mostly up to 38.3 µM
In short: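 Stably transfected U87-MG human glioma cells carrying a GRP78-based luminescent sensor were seeded at 1000 cells/well, pin-dosed with compounds and incubated 16 h. Luciferase reagent was then added, and end-point luminescence was read after 10 min at room temperature.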

Row | SMILES | outcome
1 | O=P(O)(O)C(Cl)(Cl)P(=O)(O)O | inactive
2 | CCCn1c(C)c(C(=O)c2ccc3ccccc3c2)c2ccccc21 | inactive
3 | CC(=O)c1c(O)c(C)c(O)c(Cc2c(O)c3c(c(C(=O)/C=C/c4ccccc4)c2O)OC(C)(C)C=C3)c1O | inactive
4 | CCCN1CC[C@@H]2c3cc(O)ccc3CC[C@@H]21 | inactive
5 | CN(N=O)c1cc(O)ccc1O | inactive
6 | CC(C)CC(NP(=O)(O)O[C@@H]1O[C@@H](C)[C@H](O)[C@@H](O)[C@H]1O)C(=O)NC(Cc1c[nH]c2ccccc12)C(=O)O (stereo not given in full) | inactive

Target: Ubiquitin carboxyl-terminal hydrolase 1 (Homo sapiens) (UniProt O94782)
Experiment: Inhibitors of USP1/UAF1: Pilot qHTS (AID 504865); note: nearly all actives have a fitted effect of over 35% in size; note: potency is the fitted concentration of half-maximal effect
Settings: purified USP1/UAF1, Ub-rhodamine cleavage fluorescence; series mostly up to 114 µM
In short: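 USP1/UAF1 complex at 1 nM preincubated 15 min at room temperature with compound, then Ub-Rho substrate added at 150 nM final. Fluorescence (480/540 nm) read kinetically in 50 mM HEPES pH 7.8, 0.5 mM EDTA, 1 mM TCEP, 0.1 mg/ml BSA, 0.01% Tween-20.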

Sequence of Ubiquitin carboxyl-terminal hydrolase 1 (Homo sapiens) (O94782 whole entry, looked up): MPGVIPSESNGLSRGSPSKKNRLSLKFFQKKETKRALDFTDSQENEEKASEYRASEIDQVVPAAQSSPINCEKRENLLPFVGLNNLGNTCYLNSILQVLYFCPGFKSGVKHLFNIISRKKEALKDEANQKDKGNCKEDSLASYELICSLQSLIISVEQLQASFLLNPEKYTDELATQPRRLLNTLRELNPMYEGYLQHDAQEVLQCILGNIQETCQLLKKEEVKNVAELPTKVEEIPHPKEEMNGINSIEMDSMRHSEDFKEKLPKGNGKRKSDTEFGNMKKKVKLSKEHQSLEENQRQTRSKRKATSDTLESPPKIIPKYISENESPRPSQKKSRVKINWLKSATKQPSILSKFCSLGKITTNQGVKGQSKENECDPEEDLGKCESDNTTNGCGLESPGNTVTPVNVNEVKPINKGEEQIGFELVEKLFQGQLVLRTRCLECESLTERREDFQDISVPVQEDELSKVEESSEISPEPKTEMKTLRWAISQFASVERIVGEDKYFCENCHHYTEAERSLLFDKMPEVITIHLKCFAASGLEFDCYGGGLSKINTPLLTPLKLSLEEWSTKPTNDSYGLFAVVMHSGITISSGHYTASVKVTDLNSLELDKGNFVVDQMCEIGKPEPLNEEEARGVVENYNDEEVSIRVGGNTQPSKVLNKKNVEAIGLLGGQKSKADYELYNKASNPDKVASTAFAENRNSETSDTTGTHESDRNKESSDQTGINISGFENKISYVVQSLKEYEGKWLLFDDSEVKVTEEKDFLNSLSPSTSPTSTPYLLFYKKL

Row | SMILES | Potency
7 | CCCN(CCC)C1CCc2cccc(O)c2C1 (stereo not given) | inactive
8 | CC(N)Cc1c[nH]c2ccc(OCc3cccs3)cc12 (stereo not given) | inactive
9 | O=c1c2ccccc2[se]n1-c1ccccc1 | inactive
10 | N[C@@H](Cn1ccc(=O)[nH]c1=O)C(=O)O | inactive
11 | NCCc1ccc(S(=O)(=O)F)cc1 | inactive
12 | C=CCN1CC[C@]23c4c5ccc(O)c4O[C@@H]2/C(=N/N=C2\CC[C@@]4(O)C6Cc7ccc(O)c8c7[C@@]4(CCN6CC=C)[C@@H]2O8)CC[C@@]3(O)C1C5 | inactive
13 | CNc1ccc2oc(C[C@H]3O[C@@]4(CC[C@H]3C)O[C@H]([C@H](C)C(=O)c3ccc[nH]3)[C@H](C)C[C@H]4C)nc2c1C(=O)O | inactive
14 | CC(C)NP(=O)(NC(C)C)OP(=O)(NC(C)C)NC(C)C | inactive
15 | CC1OC1P(=O)(O)O (stereo not given) | inactive
16 | CCCN1CCc2cccc3c2[C@H]1Cc1ccc(O)c(O)c1-3 | inactive
17 | C=CCN1C[C@@H](C)N([C@H](c2ccc(C(=O)N(CC)CC)cc2)c2cccc(OC)c2)C[C@@H]1C | inactive
18 | O=C1C=CC(=O)C=C1 | inactive
19 | O=S1(=O)N(CCN2CC=C(c3c[nH]c4cc(F)ccc34)CC2)c2cccc3c2N1CCC3 | inactive
20 | CCCN(CCC)C1Cc2cc(OC)c(OC)cc2C1 | inactive
21 | C[C@]12Cc3cn4c(nc3C=C1CCC1C2CC[C@@]2(C)[C@H]1CC[C@@]2(O)C#N)nc1ccccc14 (stereo not given in full) | inactive
22 | COc1ccc2c(c1)/C(=C/c1cnc[nH]1)C(=O)N2 | inactive
23 | C[N+]1(C)C2CCC1CC(OC(=O)c1c[nH]c3ccccc13)C2 (stereo not given) | inactive
24 | O=[N+]([O-])c1cc(O)c(O)c([N+](=O)[O-])c1 | inactive
25 | CC(C)[C@@]1(NC(=O)[C@@H]2C[C@@H]3c4cccc5[nH]cc(c45)C[C@H]3N(C)C2)O[C@@]2(O)[C@@H]3CCCN3C(=O)[C@H](Cc3ccccc3)N2C1=O | inactive
26 | CCn1cnc2c(Nc3cccc(Cl)c3)nc(N[C@@H]3CCCC[C@@H]3N)nc21 | inactive
27 | c1ccc2c(c1)[I+]c1ccccc1-2 | inactive
28 | CN(N=O)c1ccc(O)c(O)c1 | 22.4 µM (active)
29 | CN1C2CCC1CC(OC(c1ccccc1)c1ccc(Cl)cc1)C2 (stereo not given) | inactive
30 | CCCN(CCC)CCc1c[nH]c2ccc(C(N)=O)cc12 | inactive
31 | CNC(=O)OCC[N+](C)(C)C | inactive
32 | O=P(O)(O)C(Cl)(Cl)P(=O)(O)O | inactive
33 | CC(=O)c1c(O)c(C)c(O)c(Cc2c(O)c3c(c(C(=O)/C=C/c4ccccc4)c2O)OC(C)(C)C=C3)c1O | 79.4 µM (active) and 56.2 µM (active)
34 | CCCN1CC[C@@H]2c3cc(O)ccc3CC[C@@H]21 | inactive
35 | CN(N=O)c1cc(O)ccc1O | inactive
